High-throughput results from PubChem.
Marburg entry inh – inhibitors of Marburg virus binding or cell entry; Marburg virus pseudotyped entry inhibition, cell reporter; Potency, µM (doses to about 37.8 µM), for inactives: at the top dose activity change, negative = inhibition, most hits filed as inhibitors; actives 1.8% (n = 300,000); AID 540276; calls by dose curve; tested in HEK293 cells; also: potency is read from the fitted curve at half-maximal effect
HCMV inh – blocks human cytomegalovirus replication; HFF cells, HCMV-luciferase reporter, 72 h; active compounds read low; activity change, negative = inhibition, % at 57.5 µM; actives 4.5% (n = 410,000); AID 1259415; in the data active = activity change below about -60%; inconclusive = no clear call, values can overlap the other calls; inactive = above about -39%
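Luciferase read-out from HCMV-luciferase-infected HFFs (MOI 1 PFU/cell) 72 h post infection at 37C; compounds added after 16 h cell attachment; activity normalized between buffer-only basal and Salinomycin (10uM) inhibitor controls.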
LASV entry inh – Lassa virus entry inhibition | Lassa virus pseudotype entry inhibition, cell reporter | Potency, µM (titrated, usually from 37.9 µM), inactives show at the top dose activity change, negative = inhibition, usual class: inhibitors | actives 1.2% (n = 300,000) | AID 540256; calls by dose curve; tested in HEK293 cells; also: potency is read from the fitted curve at half-maximal effect; nearly all actives have a fitted effect of over 50% in size
HCV inhibitor – blocks hepatitis C virus; Huh7.5.1 HCVcc-Cre infection, luciferase reporter, 44 h; Potency, µM (titrated, usually from 41.8 µM), inactives show top-dose activity change, negative = inhibition, hits mostly inhibitors; actives 3.4% (n = 340,000); AID 651820; active = well fitted inhibition curve with a large enough effect; inconclusive = small, poorly fitted or top-dose-only effect, or another doubt; inactive = no such curve, though single readings can be large or run the other way; also: potency is read from the fitted curve at half-maximal effect
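Luciferase read-out (15 sec integration) after a 15 min room-temperature substrate step quantifies HCVcc-Cre infection. Cells, 1,000 per well, had compound added 4 h post-plating, then virus at ~0.5 moi, and were cultured 44 h.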
FMDV inh – foot and mouth disease virus antiviral activity. FMDV antiviral cell-based qHTS. actives 1.2% (n = 410,000). Potency, µM (series often up to 57.9 µM), for inactives: at the highest dose activity change, negative = inhibition, usual class: inhibitors; calls by dose curve; tested in HEK293T cells; also: read-out not given here; potency is read from the fitted curve at half-maximal effect; nearly all actives have a fitted effect of over 45% in size
The depositor's hits bear a star; ? = inconclusive; / = no result shown; ! = not active in a repeat; [ ] = dose if it differs, or a comment. An excerpt weighted towards active compounds, which were near 7.9% of everything screened. % is scaled to controls: 0 for no effect and ±100 for the full control effect.

SMILES | Marburg entry inh | HCMV inh | LASV entry inh | HCV inhibitor | FMDV inh
O=c1c2ccccc2nc(/C=C/c2cccc(Br)c2)n1CCCO | ? | -92* | ? | ? | -27%
CCOc1ccc(C(=O)C[n+]2cccc3cc(C)ccc32)cc1 | 7.1µM* | -81* | ? | ? | -14%
CC(C)Oc1ccc(C(=O)Nc2cc(S(=O)(=O)N3CCOCC3)ccc2N2CCOCC2)cc1 | ? | 17 | 13µM* | ? | 13%
COc1ccc(-n2c(=S)[nH]c3cc(C(=O)Nc4ccccc4OC)ccc3c2=O)cc1 | 3% | 10 | 0% | 1% | /
CC(C)Nc1nc(-c2ccccn2)nc(-c2ccccc2)c1C#N | 1%[46.1 µM] | -67* | -5%[46.1 µM] | 8% | -15%
Cc1cc2nc(N3CCC(NC(C)c4nc(-c5ccccn5)no4)CC3)nc(C)c2cc1C (stereo unspecified) | / | / | / | / | -4%
NC[C@@H]1O[C@H](c2ccccc2)Cc2c1ccc(O)c2O | -6% | / | -11% | / | -15%
COc1cc2c(C#CCCCO)c(-c3ccsc3)oc(=O)c2cc1OC | / | -61* | / | 3.2µM* | -24%
O=C(CN1C(=O)CCc2cc(S(=O)(=O)N3CCOCC3)ccc21)NCc1ccccc1Cl | / | 32 | 5%[46.1 µM] | / | -1%
O=c1c2cn[nH]c2nc(SCc2cccc(Br)c2)n1-c1ccc(Cl)cc1 | / | 8 | -11%[46.1 µM] | / | 0%
COC(=O)[C@@H]1[C@@H](CO)[C@@H]2Cn3c(ccc(Br)c3=O)[C@H]1N2S(C)(=O)=O | / | 16 | / | / | /
CCOc1ccc(-c2cc(C)[n+](CCO)c(-c3ccc(OCC)cc3)c2)cc1 | ? | -77* | ? | -24% | -27%
CCOC(=O)c1ccccc1NC(=O)Cn1nnc2sc3c(c2c1=O)CCCC3 | 6%[46.1 µM] | 8 | 18%[46.1 µM] | / | -29%
CCOC(=O)C(/C(C)=N/NC(=O)C1CC1c1ccccc1)C(C)C (stereo unspecified) | 25% | 27 | 2.1µM* | -1% | ?
Cc1cccc2cc3c(N)c(C(=O)N4CCOCC4)sc3nc12 | ? | 149 | 11µM* | ? | 49%
COc1ccc(CNC(=O)CSCc2cnn(-c3ccccc3)c2-n2cccc2)cc1 | -3% | 3 | -27% | -9% | ?
CC1=C(/C=C/C(C)=C/C=C/C(C)=C/C(=O)O)C(C)(C)CCC1O (stereo unspecified) | / | / | / | / | -22%
COc1cccc(-c2nc(N3CCCC3)c3ccccc3n2)c1O | -10%[46.1 µM] | 22 | 6% | 5µM* | -11%
COc1ccc(OCc2nnc(SC3CCOC3=O)n2-c2ccccc2)cc1 (stereo unspecified) | -1% | -23 | -7% | -3% | /
CCOc1ccc(NS(=O)(=O)c2ccc3c(c2)N(C(C)=O)CCS3)cc1 | / | -65* | / | ? | -11%
Cc1cccc(NC2=Nc3ccccc3N3C2=Nc2c(c(C)nn2-c2ccccc2)C3c2ccc(O)c(O)c2)c1 (stereo unspecified) | -27% | -97* | ? | ? | -22%
Cn1nccc1C(=O)NC1CCCc2c1cnn2-c1ccc(C(C)(C)C)cc1 (stereo unspecified) | ? | -61* | ? | ? | ?
Fc1ccc(C2C3=C(Nc4ncnn42)c2ccccc2OC3c2ccncc2)cc1 (stereo unspecified) | -11% | -13 | -20% | ? | -22%
Clc1ccc(-c2nc3ccc(Cl)cn3c2Cc2cccc(Cl)c2)cc1 | / | 16 | / | / | 34%
CCCCCCOc1ccc(CN2CCN(CC)CC2)cc1 | ? | -75* | ? | ? | -6%
SMILES | Marburg entry inh | HCMV inh | LASV entry inh | HCV inhibitor | FMDV inh
COc1ccc(C(=O)OCC(=O)N2CCN(C(=O)c3ccco3)CC2)c(OC)c1OC | / | -102* | / | / | 0%
O=C(NCc1ccco1)C1CCN(C(=O)N2CCOc3ccc(Cl)cc32)CC1 | / | -5 | 2%[46.1 µM] | / | -14%
CCOC(=O)c1sc2nc(C)nc(NCc3ccc(F)cc3)c2c1C | ? | ? | ? | ? | -11%
CCOC(=O)c1c(C)[nH]c(C)c1S(=O)(=O)N1CCC(C(=O)Nc2ccc(OCC)cc2)CC1 | / | -7 | -5%[46.1 µM] | / | -12%
O=C(O)CCNc1ccc(NCCC(=O)O)c2c1C(=O)c1ccccc1C2=O | / | -72* | / | -8% | ?
O=C1C2=C(C(=O)c3ccccc31)[C@H]1O[C@](c3ccsc3)(Cc3ccccc31)O2 | -8%[14.2 µM] | / | / | / | /
CNC(=O)CSc1nc2c(c(=O)n(C)c(=O)n2C)n1Cc1ccc(C)cc1 | 1% | 63 | -15% | 0.63µM* | /
Oc1ccc(/C=N/Nc2nc(-c3ccc(Cl)cc3)cc(C(F)(F)F)n2)cc1 | 11µM* | -77* | ? | 13µM* | 25µM*
Cc1ccc(NC(=O)Nc2ccccc2)cc1[N+](=O)[O-] | 10% | 32 | 16% | ? | 13%
CCCCN1/C(=C/c2ccc3ccccc3[n+]2CC)Sc2ccccc21 | 5.6µM* | / | 2.2µM* | 8.9µM* | 20µM*
O=C(NCc1ccc(Cl)cc1)c1ccc2oc(=O)n(Cc3ccccc3)c2c1 | / | -11 | ? | / | -27%
Cc1cccc(-c2nc(SCc3cc(=O)c4c(C)cc(C)cc4[nH]3)n[nH]2)c1 | / | -31 | -1%[46.1 µM] | / | -18%
Cc1cccc2c(C(=O)N3CCN(C(=O)c4ccco4)CC3)cc(-c3cccc(Br)c3)nc12 | ? | -64* | ? | ? | 18µM*
N/C(=N\OC(=O)N1CCOCC1)c1ccc(Cl)cc1 | 10µM* | -31 | ? | 2% | 16%
CCc1ccc(-c2nc(CSCC(=O)NCc3ccc(C)cc3)c(C)o2)cc1 | 10%[46.1 µM] | -39 | 11%[46.1 µM] | / | -11%
COc1ccc(O)c(C(=O)c2cnn(S(=O)(=O)c3ccc(C)cc3)c2)c1 | / | -74* | / | -5% | 9%
CCN(CC)c1ccc(/C=C/[N+](=O)[O-])cc1 | ? | -114* | ? | 12% | ?
COc1ccccc1N1CCN(C(=O)c2cc3c(-c4ccccc4F)nn(C)c3s2)CC1 | -24%[46.1 µM] | -27 | ? | / | ?
COc1cccc(S(=O)(=O)c2nc(C)c3c(n2)CCC3)c1 | / | -81* | / | 4% | 13µM*
Cc1ccc(-n2c(=O)c3sc4ccccc4c3n(C)c2=O)cc1F | ? | -15 | -2%[46.1 µM] | / | 1%
Cc1ccc(NC(=O)CN(Cc2ccco2)Cc2ccccc2O)cc1C | ? | -64* | ? | ? | 6%
CCOC(=O)c1c(CNCCN(CC)CC)n(C)c2cc(Br)c(OC)cc12 | 11µM*! | 4 | ? | ? | -26%
COc1ccc(-c2sc3ccccc3c2C#CCO)cc1 | / | ? | / | 28µM* | -23%
O=C(N/N=C/c1cccs1)c1cc(-c2ccncc2)nc2ccccc12 | -37% | -72* | ? | ? | ?
CC1CN(Cc2csc(-c3ccc(Cl)cc3)n2)CC(C)O1 (stereo unspecified) | ? | ? | -10%[46.1 µM] | 11µM* | -16%
Cc1c(Cc2ccccc2)c(=O)oc2cc(OCC(=O)N[C@@H](Cc3ccccc3)C(=O)O)ccc12 | / | 13 | / | 13% | -9%
CCc1ccc(NC(=O)C2=C(C)C(=O)OC23CCCCC3)cc1 | 8%[46.1 µM] | -37 | 29%[46.1 µM] | / | -4%
